# Laboratory results taken from PubChem BioAssay (NCI).
# The panel holds about 79,000 compounds, 15% with a hit somewhere; the sample as a whole holds those more often. A number with no mark means an inactive call. The source made the active and inactive calls. Rule as the data show it: active = growth inhibition above about 70%; inactive = the rest.
# Key:
# [1] = NCI Yeast Anticancer Drug Screen. Data for the rad52 strain (AID 147);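 also: 0% = growth of vehicle-treated control cultures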; details: S. cerevisiae rad52 mutant growth inhibition, stronger effect = higher value
# Method in brief: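 Compounds are applied to a genetically defined yeast strain lacking normal DNA damage repair, and inhibition of growth is expressed relative to cultures given vehicle only.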
# [2] = NCI Yeast Anticancer Drug Screen. Data for the wt1 strain (AID 149);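 also: 0% = growth of vehicle-treated wt1 cultures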; details: S. cerevisiae wt1 strain (SPY 50644) growth inhibition, stronger effect = higher value
# Method in brief: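 Yeast wt1 strain exposed to compounds; growth inhibition measured relative to vehicle-treated controls.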
# [3] = NCI Yeast Anticancer Drug Screen. Data for the rad50EPP+ strain (AID 151);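 also: 0% = growth of vehicle-treated control cultures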; details: S. cerevisiae rad50 mutant strain, stronger effect = higher value
# Method in brief: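 Compounds were applied to the rad50EPP+ yeast strain, which bears a defined DNA repair alteration, and growth inhibition was determined relative to vehicle-treated cultures.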
# [4] = NCI Yeast Anticancer Drug Screen. Data for the mgt1 strain (AID 153); details: S. cerevisiae mgt1 mutant growth inhibition, stronger effect = higher value
# Method in brief: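 Strain: mgt1 yeast, one of a set carrying defined DNA damage repair or cell cycle control alterations. Compound-treated growth compared with vehicle.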
# [5] = NCI Yeast Anticancer Drug Screen. Data for the rad50 strain (AID 155);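 also: 0% = growth of vehicle-only cultures of the same strain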; details: S. cerevisiae rad50 strain growth inhibition, stronger effect = higher value
# Method in brief: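 Yeast carrying a defined DNA repair defect were exposed to test compounds, and growth was compared with vehicle-treated controls to give percent inhibition.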
# [6] = NCI Yeast Anticancer Drug Screen. Data for the mec2-1 strain (AID 157); details: S. cerevisiae mec2-1 strain, stronger effect = higher value
# Method in brief: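 Strain: mec2-1 (DNA repair/cell cycle alteration). Compound exposure, then growth measured; inhibition expressed relative to vehicle.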
# [7] = NCI Yeast Anticancer Drug Screen. Data for the rad14 strain (AID 159);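 also: 0% = growth of vehicle-treated control cultures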; details: S. cerevisiae rad14 strain growth inhibition, stronger effect = higher value
# Method in brief: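 Yeast cells carrying a defined DNA-repair defect were exposed to compounds, and growth inhibition was calculated relative to vehicle-treated control cultures.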
# [8] = NCI Yeast Anticancer Drug Screen. Data for the sgs1 mgt1 strain (AID 161);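 also: 0% = growth of cultures given vehicle only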; details: S. cerevisiae sgs1 mgt1 strain, stronger effect = higher value
# Method in brief: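 Mutant yeast exposed to compound; growth scored against vehicle-only wells.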
# [9] = NCI Yeast Anticancer Drug Screen. Data for the CLN2oe strain (AID 163);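 also: 0% = growth of vehicle-only control cultures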; details: S. cerevisiae CLN2oe strain, stronger effect = higher value
# Method in brief: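 Growth of a genetically modified yeast strain is measured after compound exposure and compared with cultures given vehicle alone.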
# [10] = NCI Yeast Anticancer Drug Screen. Data for the cln2 rad14 strain (AID 165);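 also: 0% = growth equal to vehicle treated cultures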; details: S. cerevisiae cln2 rad14 strain, stronger effect = higher value
# Method in brief: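 Compounds are applied to the cln2 rad14 yeast strain, and growth is then compared with that of vehicle-treated cultures to give inhibition.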
# [11] = NCI Yeast Anticancer Drug Screen. Data for the bub3 strain (AID 167); details: S. cerevisiae bub3 mutant strain, stronger effect = higher value
# Method in brief: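 Compounds were applied to a genetically altered yeast strain carrying a cell-cycle control defect. Growth inhibition was scored against vehicle-treated controls.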
# [12] = NCI Yeast Anticancer Drug Screen. Data for the wt2 strain (AID 169);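 also: 0% = growth of vehicle-treated yeast cultures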; details: S. cerevisiae wt2 strain growth inhibition, stronger effect = higher value
# Method in brief: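 This strain belongs to a panel of yeast strains with defined genetic alterations in DNA damage repair or cell cycle control. Compounds are applied, and growth inhibition is measured against vehicle-treated cultures.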
# [13] = NCI Yeast Anticancer Drug Screen. Data for the mlh1 strain (AID 171);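 also: 0% = growth of vehicle-treated control cultures of the same strain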; details: S. cerevisiae mlh1 strain growth inhibition, stronger effect = higher value
# Method in brief: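 Growth of the mutant yeast strain after compound exposure, expressed as inhibition relative to vehicle-only controls.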
# [14] = NCI Yeast Anticancer Drug Screen. Data for the sgs1 strain (AID 173);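 also: 0% = growth of vehicle-only control cultures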; details: S. cerevisiae sgs1 mutant, stronger effect = higher value
# Method in brief: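 Growth of a yeast strain bearing a defined genetic alteration is measured after compound treatment. Inhibition is expressed relative to vehicle-only controls.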
# [15] = NCI Yeast Anticancer Drug Screen. Data for the mlh1 rad18 strain (AID 175); details: S. cerevisiae mlh1 rad18 strain growth inhibition, stronger effect = higher value
# Method in brief: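 Read-out is yeast growth inhibition, calculated against vehicle-only controls. The compound was applied to a strain engineered with DNA damage repair alterations.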
# [16] = NCI Yeast Anticancer Drug Screen. Data for the rad18 strain (AID 177); details: S. cerevisiae rad18 mutant growth inhibition, stronger effect = higher value
# Method in brief: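 Growth of the mutant yeast strain after compound exposure, normalised to vehicle-only cultures.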
# [17] = at 5.0 µM (retest, dose inferred, filed as 0.5)
# [18] = at 50.0 µM (retest, dose inferred, filed as 5.0)
smiles,measurement,setting,value
CC(C)(C)N=C(NO)c1ccccc1,growth inhibition,[1]; at 1.2 µM,0%
same,growth inhibition,[1]; at 3.7 µM,1%
same,growth inhibition,[1]; at 11.0 µM,8%
same,growth inhibition,[1]; at 33.0 µM,25%
same,growth inhibition,[1]; at 100.0 µM,68%
same,growth inhibition,[2]; at 1.2 µM,0%
same,growth inhibition,[2]; at 3.7 µM,0%
same,growth inhibition,[2]; at 11.0 µM,5%
same,growth inhibition,[2]; at 33.0 µM,8%
same,growth inhibition,[2]; at 100.0 µM,45%
same,growth inhibition,[3]; at 1.2 µM,0%
same,growth inhibition,[3]; at 3.7 µM,3%
same,growth inhibition,[3]; at 11.0 µM,14%
same,growth inhibition,[3]; at 33.0 µM,35%
same,growth inhibition,[3]; at 100.0 µM,63%
same,growth inhibition,[4]; at 1.2 µM,-2%
same,growth inhibition,[4]; at 3.7 µM,1%
same,growth inhibition,[4]; at 11.0 µM,2%
same,growth inhibition,[4]; at 33.0 µM,27%
same,growth inhibition,[4]; at 100.0 µM,57%
same,growth inhibition,[5]; at 1.2 µM,-2%
same,growth inhibition,[5]; at 3.7 µM,-1%
same,growth inhibition,[5]; [17],-6%
same,growth inhibition,[5]; at 11.0 µM,2%
same,growth inhibition,[5]; at 33.0 µM,14%
same,growth inhibition,[5]; [18],41%
same,growth inhibition,[5]; at 50.0 µM,70.2% (active)
same,growth inhibition,[5]; at 100.0 µM,55%
same,growth inhibition,[6]; at 1.2 µM,-3%
same,growth inhibition,[6]; at 3.7 µM,0%
same,growth inhibition,[6]; [17],-2%
same,growth inhibition,[6]; at 11.0 µM,2%
same,growth inhibition,[6]; at 33.0 µM,12%
same,growth inhibition,[6]; [18],2%
same,growth inhibition,[6]; at 50.0 µM,2.9%
same,growth inhibition,[6]; at 100.0 µM,53%
same,growth inhibition,[7]; at 1.2 µM,-3%
same,growth inhibition,[7]; at 3.7 µM,-3%
same,growth inhibition,[7]; at 11.0 µM,0%
same,growth inhibition,[7]; at 33.0 µM,10%
same,growth inhibition,[7]; at 100.0 µM,46%
same,growth inhibition,[8]; [17],7%
same,growth inhibition,[8]; [18],55%
same,growth inhibition,[8]; at 50.0 µM,74% (active)
same,growth inhibition,[9]; at 1.2 µM,-9%
same,growth inhibition,[9]; at 3.7 µM,-7%
same,growth inhibition,[9]; at 11.0 µM,-2%
same,growth inhibition,[9]; at 33.0 µM,-4%
same,growth inhibition,[9]; at 100.0 µM,47%
same,growth inhibition,[10]; [17],8%
same,growth inhibition,[10]; [18],49%
same,growth inhibition,[10]; at 50.0 µM,43.7%
same,growth inhibition,[11]; at 1.2 µM,-6%
same,growth inhibition,[11]; at 3.7 µM,-9%
same,growth inhibition,[11]; [17],-11%
same,growth inhibition,[11]; at 11.0 µM,-4%
same,growth inhibition,[11]; at 33.0 µM,-9%
same,growth inhibition,[11]; [18],42%
same,growth inhibition,[11]; at 50.0 µM,0.3%
same,growth inhibition,[11]; at 100.0 µM,27%
same,growth inhibition,[12]; at 1.2 µM,1%
same,growth inhibition,[12]; at 3.7 µM,1%
same,growth inhibition,[12]; at 11.0 µM,8%
same,growth inhibition,[12]; at 33.0 µM,20%
same,growth inhibition,[12]; at 100.0 µM,67%
same,growth inhibition,[13]; at 1.2 µM,3%
same,growth inhibition,[13]; at 3.7 µM,1%
same,growth inhibition,[13]; at 11.0 µM,7%
same,growth inhibition,[13]; at 33.0 µM,20%
same,growth inhibition,[13]; at 100.0 µM,64%
same,growth inhibition,[14]; at 1.2 µM,1%
same,growth inhibition,[14]; at 3.7 µM,7%
same,growth inhibition,[14]; at 11.0 µM,14%
same,growth inhibition,[14]; at 33.0 µM,39%
same,growth inhibition,[14]; at 100.0 µM,76% (active)
same,growth inhibition,[15]; [17],3%
same,growth inhibition,[15]; [18],76% (active)
same,growth inhibition,[15]; at 50.0 µM,81.4% (active)
same,growth inhibition,[16]; at 1.2 µM,1%
same,growth inhibition,[16]; at 3.7 µM,-1%
same,growth inhibition,[16]; at 11.0 µM,38%
same,growth inhibition,[16]; at 33.0 µM,38%
same,growth inhibition,[16]; at 100.0 µM,82% (active)
O=C(O)Cc1cc(F)ccc1C(=O)O,growth inhibition,[1]; at 1.2 µM,3%
same,growth inhibition,[1]; at 3.7 µM,4%
same,growth inhibition,[1]; at 11.0 µM,7%
same,growth inhibition,[1]; at 33.0 µM,12%
same,growth inhibition,[1]; at 100.0 µM,28%
same,growth inhibition,[2]; at 1.2 µM,3%
same,growth inhibition,[2]; at 3.7 µM,7%
same,growth inhibition,[2]; at 11.0 µM,13%
same,growth inhibition,[2]; at 33.0 µM,16%
same,growth inhibition,[2]; at 100.0 µM,25%
same,growth inhibition,[3]; at 1.2 µM,-2%
same,growth inhibition,[3]; at 3.7 µM,-6%
same,growth inhibition,[3]; at 11.0 µM,-13%
same,growth inhibition,[3]; at 33.0 µM,-26%
same,growth inhibition,[3]; at 100.0 µM,-15%
same,growth inhibition,[4]; at 1.2 µM,-1%
same,growth inhibition,[4]; at 3.7 µM,3%
same,growth inhibition,[4]; at 11.0 µM,9%
same,growth inhibition,[4]; at 33.0 µM,28%
same,growth inhibition,[4]; at 100.0 µM,48%
same,growth inhibition,[5]; at 1.2 µM,3%
same,growth inhibition,[5]; at 3.7 µM,3%
same,growth inhibition,[5]; [17],-2%
same,growth inhibition,[5]; at 11.0 µM,6%
same,growth inhibition,[5]; at 33.0 µM,12%
same,growth inhibition,[5]; [18],45%
same,growth inhibition,[5]; at 50.0 µM,5.3%
same,growth inhibition,[5]; at 100.0 µM,29%
same,growth inhibition,[6]; at 1.2 µM,-1%
same,growth inhibition,[6]; at 3.7 µM,0%
same,growth inhibition,[6]; [17],1%
same,growth inhibition,[6]; at 11.0 µM,3%
same,growth inhibition,[6]; at 33.0 µM,11%
same,growth inhibition,[6]; [18],2%
same,growth inhibition,[6]; at 50.0 µM,29.9%
same,growth inhibition,[6]; at 100.0 µM,30%
same,growth inhibition,[7]; at 1.2 µM,0%
same,growth inhibition,[7]; at 3.7 µM,-2%
same,growth inhibition,[7]; at 11.0 µM,4%
same,growth inhibition,[7]; at 33.0 µM,14%
same,growth inhibition,[7]; at 100.0 µM,51%
same,growth inhibition,[8]; [17],-8%
same,growth inhibition,[8]; [18],65%
same,growth inhibition,[8]; at 50.0 µM,21.2%
same,growth inhibition,[9]; at 1.2 µM,1%
same,growth inhibition,[9]; at 3.7 µM,4%
same,growth inhibition,[9]; at 11.0 µM,12%
same,growth inhibition,[9]; at 33.0 µM,7%
same,growth inhibition,[9]; at 100.0 µM,12%
same,growth inhibition,[10]; [17],-2%
same,growth inhibition,[10]; [18],5%
same,growth inhibition,[10]; at 50.0 µM,94.5% (active)
same,growth inhibition,[11]; at 1.2 µM,-1%
same,growth inhibition,[11]; at 3.7 µM,-2%
same,growth inhibition,[11]; [17],8%
same,growth inhibition,[11]; at 11.0 µM,1%
same,growth inhibition,[11]; at 33.0 µM,4%
same,growth inhibition,[11]; [18],66%
same,growth inhibition,[11]; at 50.0 µM,73.5% (active)
same,growth inhibition,[11]; at 100.0 µM,17%
same,growth inhibition,[12]; at 1.2 µM,2%
same,growth inhibition,[12]; at 3.7 µM,6%
same,growth inhibition,[12]; at 11.0 µM,13%
same,growth inhibition,[12]; at 33.0 µM,18%
same,growth inhibition,[12]; at 100.0 µM,42%
same,growth inhibition,[13]; at 1.2 µM,5%
same,growth inhibition,[13]; at 3.7 µM,2%
same,growth inhibition,[13]; at 11.0 µM,7%
same,growth inhibition,[13]; at 33.0 µM,15%
same,growth inhibition,[13]; at 100.0 µM,76% (active)
same,growth inhibition,[14]; at 1.2 µM,2%
same,growth inhibition,[14]; at 3.7 µM,7%
same,growth inhibition,[14]; at 11.0 µM,9%
same,growth inhibition,[14]; at 33.0 µM,21%
same,growth inhibition,[14]; at 100.0 µM,65%
same,growth inhibition,[15]; [17],-5%
same,growth inhibition,[15]; [18],75% (active)
same,growth inhibition,[15]; at 50.0 µM,38.3%
same,growth inhibition,[16]; at 1.2 µM,3%
same,growth inhibition,[16]; at 3.7 µM,1%
same,growth inhibition,[16]; at 11.0 µM,0%
same,growth inhibition,[16]; at 33.0 µM,12%
same,growth inhibition,[16]; at 100.0 µM,42%
